# In PubChem BioAssay (Tox21):
# Several values for one entry are separate records, joined by “and”; a condition that tells them apart may be missing. Equal values may be shown once. Results filed as inconclusive are left out. Where a call stands in place of a potency, no number is given. Activity calls are given as the source filed them. Calls follow the shape of the dose curve; as a rule, active = well fitted activation curve with a large enough effect in the repeat runs; inconclusive = weak or mixed curves; inactive = flat fitted curve, though single readings scatter.
# Assay: A CellTox Green Cytotoxicity Assay to monitor cytotoxicity in HEK293 cells - 40 hour (AID 1224871); also: nearly all actives have a fitted effect of over 45% in size
# Settings: CellTox Green fluorescence; series mostly up to 76.8 µM
# Excerpt: National Center for Advancing Translational Sciences [NCATS]
# NIH Chemical Genomics Center [NCGC]
# U.S. Environmental Protection Agency [EPA]
# National Institutes of Environmental Health Sciences [NIEHS]
# National Toxicology Program [NTP]
# Cell-based models are critical for drug discovery. Determining the natural cytotoxic effects resulting from test compounds is an essential research activity. A CellTox Green Cytotoxicity Assay to monitor cytotoxicity in real time of continues cell culture during 40 hours of the compound treatment was used to screen Tox21 10K library compounds in Hek293 cells. CellTox Green Cytotoxicity Assay is a nonlytic, homogeneous, biofluorescent method to measure cytotoxicity in cell culture after experimental manipulation. The assay system uses a proprietary asymmetric cyanine dye that is excluded from viable cells but preferentially stains the dead cell's DNA. […] Viable cells produce no appreciable increases in fluorescence. Therefore, the fluorescence signal produced by the binding interaction with dead cell DNA is proportional to cytotoxicity.
# The mixture of Hek293 cell suspension and reagents were dispensed at 600cells/6 ul/well in 1536-well tissue culture treated black solid bottom plates using a Multidrop dispenser. After the assay plates were incubated at a 37 C/5% CO2 incubator for 5 hours, 23 nL of compounds dissolved in DMSO, positive and negative controls was transferred to the assay plate by a pintool work station. The plates were incubated at 37 C for 40 hours. The fluorescence intensity were measured at 0h, 8h, 16h, 24h, 32h and 40h time points using ViewLux plate reader during compound treatment.
# Potency is read from the fitted curve at half-maximal effect.
row,SMILES,Potency
1,Cc1cc(C)c(/C=C2\C(=O)Nc3ccccc32)[nH]1,9.52 µM (active)
2,C=C(C)c1cccc(C(=C)C)c1,inactive
3,CC(C)(C)c1csc(-c2cc3cc(OCc4ccccc4CC(=O)O)ccc3o2)n1,54.9 µM (active)
4,COc1c(C)c2c(c(O)c1C/C=C(\C)CCC(=O)OCCN1CCOCC1)C(=O)OC2,inactive
5,CC[N+](CC)(CC)CCOc1ccc(/C=C/c2ccccc2)cc1,6.01 µM (active)
6,Cc1cc(-c2ccc(N=Nc3cc(S(=O)(=O)O)c4ccccc4c3N)c(C)c2)ccc1N=Nc1cc(S(=O)(=O)O)c2ccccc2c1N,49.2 µM (active)
7,CCCCOC(=O)CO,inactive
8,O=C(O)c1cc(-c2ccc(F)cc2F)ccc1O,inactive
9,CC1(C)[C@@H](O)CC[C@]2(C)[C@H]3C(=O)C=C4[C@@H]5C[C@@](C)(C(=O)O)CC[C@]5(C)CC[C@@]4(C)[C@]3(C)CC[C@@H]12,inactive
10,CCCCCCCCCCCCOC(=O)c1ccc(O)cc1,inactive
11,CCC(C)(CCC(C)C)C(=O)[O][Sn]([CH3])([CH3])[O]C(=O)C(C)(CC)CCC(C)C (stereo not given),inactive
12,Nc1nc(-c2ccccc2)cs1,inactive
13,CC1(C)CC(O)CC(C)(C)N1,inactive
14,C=CCCC(=O)/C=C/C1C(C)=CCCC1(C)C (stereo not given),24.5 µM (active)
15,Cc1ccc(C(C)C)cc2c(C)ccc1-2,inactive
16,O[C@@H]([C@H](O)[C@H](O)CBr)[C@H](O)CBr,inactive
17,CCN(CC)C(=O)c1cc(S(=O)(=O)Cc2ccccc2)c(N2CCC(c3ccccc3)CC2)cc1N(CC)CCN(C)C,17.2 µM (active)
18,Nc1nc2c(ncn2COCCO)c(=O)[nH]1,inactive
19,O=[N+]([O-])c1ccc(O)cc1C(F)(F)F,inactive
20,CCCC1CCC(=O)CC1,inactive

row,SMILES,Potency
1,CN1CCC[C@@H]1CCO[C@](C)(c1ccccc1)c1ccc(Cl)cc1,26.8 µM (active)
2,O=C(O)c1cc(N=Nc2ccc([N+](=O)[O-])cc2)ccc1O,inactive
3,Cc1c(C)c([N+](=O)[O-])c(C(C)(C)C)c([N+](=O)[O-])c1C,inactive
4,CC(=O)c1ccc(C(C)=O)cc1,inactive
5,CCC(=O)OC(=O)CC,inactive
6,CC(CCc1ccccc1)NCC(O)c1ccc(O)c(C(N)=O)c1 (stereo not given),inactive
7,C1CCC(SSC2CCCCC2)CC1,inactive
8,Cc1cc(C(C#N)c2ccc(Cl)cc2)c(Cl)cc1NC(=O)c1cc(I)cc(I)c1O (stereo not given),inactive
9,CN(C)c1ccc(C(=C2C=CC(=[N+](C)C)C=C2)c2ccc(N(C)C)cc2)cc1,21.9 µM (active) and 21.3 µM (active)
10,O=c1oc2cc(O)ccc2c2oc3cc(O)ccc3c12,inactive
11,CCCCC/C=C\C/C=C\CCCCCCCC(=O)O,inactive
12,CCCCCCCCCCCCCC[N+](C)(C)C,29.9 µM (active) and 48.9 µM (active) and 26.8 µM (active)
13,O=C(Oc1ccccc1)Oc1ccccc1,inactive
14,O=C1OC2(c3ccc(O)cc3Oc3cc(O)ccc32)c2ccc(N=C=S)cc21,12.5 µM (active)
15,Cc1cc(C(C)(C)C)c(O)c(C)c1Cn1c(=O)n(Cc2c(C)cc(C(C)(C)C)c(O)c2C)c(=O)n(Cc2c(C)cc(C(C)(C)C)c(O)c2C)c1=O,inactive
16,OC[C@@H](O)[C@@H](O)CO,inactive
17,Clc1sc(Cl)c(Cl)c1Cl,inactive
18,CCn1c2ccccc2c2cc([N+](=O)[O-])ccc21,inactive
19,COC(=O)C1=C(C)NC(C)=C(C(=O)OCCN2CCN(C(c3ccccc3)c3ccccc3)CC2)C1c1cccc([N+](=O)[O-])c1 (stereo not given),inactive
20,C#Cc1ccc(-c2ccccc2F)cc1,inactive
